According to PubChem BioAssay:
“And” between values parts separate entries of the source, which are not always exact repeats. Equal entries are not always repeated.

Columns and labels:
[1] = system: Botulinum neurotoxin type F light chain protease (Clostridium botulinum); experiment: Botulinum neurotoxin type F light chain protease inhibition, multiplex microsphere flow cytometry, validation set (AID 588459); settings: multiplex microsphere protease substrate cleavage assay, at 10 µM, hits give high values
[2] = target: Botulinum neurotoxin type A (Clostridium botulinum) (UniProt P0DPI0); experiment: BoNT/A light chain protease inhibitors, biochemical, multiplex microsphere flow cytometry, validation set (AID 588460); settings: at 10 µM, hits give high values
[3] = target: Lethal factor (Bacillus anthracis) (UniProt P15917); experiment: Lethal factor protease inhibitors, Bacillus anthracis, multiplex microsphere cleavage assay, validation set (AID 588461); settings: flow cytometry, at 10 µM, hits give high values

Measured: inhibition

CCOc1ccc2ccccc2c1C(=O)N[C@@H]1C(=O)N2[C@@H]1SC(C)(C)[C@@H]2C(=O)O
inactive: [1] 5.4% | [2] 1.2% | [3] 0.3%

COc1cccc(N2C(=O)[C@H]3C(C(=O)c4cnccn4)=NN[C@H]3C2=O)c1
inactive: [1] 3% | [2] -0.2% | [3] 4.8%

CC(=O)N1CCN(c2ccc(NC(=O)/C=C/c3ccccc3)cc2)CC1
inactive: [1] 4.3% | [2] -0.3% | [3] -2.2%

COc1c2c(nc3occc13)C(CC=C(C)C)(OC)C(O)CC2 (stereo not drawn)
inactive: [1] 0.8% | [2] 0.9% | [3] -4.1%

CCNC(=O)c1c(N)sc2c1CCCCC2
inactive: [1] 0.9% | [2] -0.9% | [3] -5.1%

CO/N=C(\C(=O)N[C@@H]1C(=O)N2C(C(=O)O)=C(COC(C)=O)CS[C@H]12)c1csc(N)n1 (stereo in doubt)
inactive: [1] 2.7% | [2] -1.1% | [3] -5.4%

CC(C)(Sc1cc(C(C)(C)C)c(O)c(C(C)(C)C)c1)Sc1cc(C(C)(C)C)c(O)c(C(C)(C)C)c1
inactive: [1] 0% | [2] -2.2% | [3] -7.4%

CC(=O)OCC1OC(n2ccc(=O)[nH]c2=O)C(O)C1O (stereo not drawn)
inactive: [1] -0.4% | [2] 0.5% | [3] -5.3%

COc1cc([C@@H]2c3cc4c(cc3[C@H](O)[C@H]3COC(=O)[C@H]23)OCO4)cc(OC)c1OC
inactive: [1] 1.4% | [2] 0% | [3] -2.8%

Cc1ccc(N2CCN(C(=S)c3ccc(-c4cccc([N+](=O)[O-])c4)o3)CC2)cc1
inactive: [1] -0.6% | [2] -1.4% | [3] -5.3%

COc1ccc(O)c(C(=O)/C=C/c2cc3ccccc3o2)c1
inactive: [1] -0.1% | [2] 0% | [3] -3.5%

Cc1ccc(S(=O)(=O)Oc2ccccc2/C=N/N=C(N)N)cc1
inactive: [1] 0.8% | [2] 1.3% | [3] -7.6%

CC(=O)O[C@H]1C(=O)[C@@]2(C)[C@H]([C@H](OC(=O)c3ccccc3)[C@]3(O)C[C@H](OC(=O)[C@H](O)C(NC(=O)c4ccccc4)c4ccccc4)C(C)=C1C3(C)C)[C@]1(OC(C)=O)CO[C@@H]1C[C@@H]2O (stereo partly drawn)
inactive: [1] 1.1% | [2] -0.8% | [3] 4.6%

CCS(=O)(=O)CCn1c([N+](=O)[O-])cnc1C
inactive: [1] 2.2% | [2] 0.7% | [3] 3.7%

O=C(Cc1ccccc1[N+](=O)[O-])NCc1ccncc1
inactive: [1] -3.6% | [2] 0.9% | [3] -5.4%

CCOc1ccc(NC2OC(C)C(O)C(O)C2O)c([N+](=O)[O-])c1 (stereo not drawn)
inactive: [1] 3.1% | [2] -0.7% | [3] 11.5%

CCSC(SCC)[C@H](O)[C@@H](O)[C@H](O)[C@H](O)CO
inactive: [1] 3.3% | [2] -0.7% | [3] -1.5%

COc1cc2[nH]c3c(=O)n(CCN4CCOCC4)cnc3c2cc1OC
inactive: [1] 0.3% | [2] 0.1% | [3] 1%

CC(=O)Nc1ccccc1O
inactive: [1] 1.5% | [2] -1.1% | [3] -1.7%

c1ccc(CC2=NCCN2)cc1
inactive: [1] 1.9% | [2] -1.4% | [3] -4.7%

Cc1nc2ccccc2n1CC(O)Cn1c2ccccc2c2ccccc21 (stereo not drawn)
inactive: [1] 2.9% | [2] -0.1% | [3] -0.7%

CCc1cc2c(=O)c(-c3nc4ccccc4n3C)coc2c(CN2CCN(C)CC2)c1O
inactive: [1] -0.9% | [2] 0.3% | [3] -2.8%

Cc1ccc2c(c1)C(CCN)C(=O)N2Cc1ccccc1 (stereo not drawn)
inactive: [1] -1% | [2] 0.7% | [3] 6.7%

C/C=C(/C(=C/C)c1ccc(O)cc1)c1ccc(O)cc1
inactive: [1] -1.2% | [2] -0.3% | [3] 3.5%

CCOC(=O)Cn1c(C)cc(=O)c2ccccc21
inactive: [1] 6.3% | [2] 1.7% | [3] 9.6%

COC(=O)[C@@H](N)CS
inactive: [1] 2.1% | [2] -1.9% | [3] -1.2%

CCCCC[C@H](O)/C=C/C1=C(CCCCCCC(=O)O)C(=O)CC1
inactive: [1] -0.6% | [2] -0.5% | [3] 2.4%

O=C(NNC(=O)c1cccs1)c1ccco1
inactive: [1] 1.9% | [2] -2.8% | [3] 0.2%

Cn1c(=O)oc2cc(S(=O)(=O)N3CCc4ccccc4C3)ccc21
inactive: [1] -0.9% | [2] -3% | [3] -3.5%

CC(=O)[C@@]1(O)CC[C@H]2[C@@H]3C[C@H](C)C4=CC(=O)C=C[C@]4(C)[C@@]3(F)[C@@H](O)C[C@@]21C
inactive: [1] -1.5% | [2] -1.1% | [3] 5.2%

c1ccc(CN(CC2=NCCN2)c2ccccc2)cc1
inactive: [1] 5.3% and 2.2% | [2] 1.1% and 0.4% | [3] -3.2% and 1.4%

Nc1cc(-c2ccncc2)c[nH]c1=O
inactive: [1] -3.2% | [2] -2% | [3] -5.1%

O=C(CCC1CCCN(C(=O)c2ccsc2)C1)NCc1ccc(F)c(F)c1 (stereo not drawn)
inactive: [1] 2.2% | [2] -0.6% | [3] -6.8%

OCCN1CCN(CCCN2c3ccccc3Sc3ccc(Cl)cc32)CC1
inactive: [1] -0.8% | [2] 0.8% | [3] 1.2%

C[C@@H]1C[C@H]2[C@@H]3C[C@H](F)C4=CC(=O)C=C[C@]4(C)[C@@]3(F)[C@@H](O)C[C@]2(C)[C@@]1(O)C(=O)CO
inactive: [1] 0.3% | [2] 0.4% | [3] 0.5%

CC(C)[C@H]1CN(C)CCN1Cc1cn(C)nc1-c1cccc(Cl)c1
inactive: [1] 12% | [2] 8.3% | [3] 8.2%

COC1CCN(C(=O)c2ccc(OC3CCN(Cc4ccccn4)CC3)cc2)CC1
inactive: [1] 2.5% | [2] 2.3% | [3] 0.5%

CCOC(=O)n1c(=O)oc2ccccc21
inactive: [1] 0.5% | [2] 0.5% | [3] -4%

COc1ccc2oc(-c3ccco3)cc(=O)c2c1
inactive: [1] 3% | [2] -0.8% | [3] -7%

CC(C)[N+](C)(CCOC(=O)C1c2ccccc2Oc2ccccc21)C(C)C
inactive: [1] -0.1% | [2] 0.5% | [3] 4%

CC(C)Oc1ccc2c(=O)c(-c3ccccc3)coc2c1
inactive: [1] 4.4% | [2] 1.4% | [3] 6.8%

C=C(C)COc1ccc(-c2n[nH]c(C)c2-c2ccc(OC)cc2)c(O)c1
inactive: [1] -1.3% | [2] -0.9% | [3] 5.2%

O=C(NCCc1c[nH]c2ccccc12)c1cccnc1
inactive: [1] -2.9% | [2] -0.7% | [3] 1.1%

CCOC(=O)C(=Cc1ccccc1OC)C(=O)OCC
inactive: [1] -0.7% | [2] -2.6% | [3] -6.9%

COc1ccc(C(=O)NCCC2=CCCCC2)cc1[N+](=O)[O-]
inactive: [1] -5.9% | [2] -1.5% | [3] -4.6%

O=C1OC(Nc2ccc3c(c2)OCO3)c2ccccc21 (stereo not drawn)
inactive: [1] 0.9% | [2] -1.8% | [3] -5.7%

c1ccc(-c2ccccn2)nc1
inactive: [1] -0.7% | [2] 0.3% | [3] 6.3%

CCOC(=O)c1ncn2c1CN(C)C(=O)c1cc(F)ccc1-2
inactive: [1] -1.4% | [2] -1.4% | [3] -2.7%

C#CCOc1ccc2c(C)cc(=O)oc2c1
inactive: [1] -2.9% | [2] -2.2% | [3] 4.6%

O=c1c2ccccc2nc2n1-c1ccccc1CCC2
inactive: [1] 3.5% | [2] 0.6% | [3] 12.2%

CC1=C/C(=N\N=C2\NC(=O)C(CC(=O)Nc3ccccc3F)S2)CC(C)(C)C1 (stereo not drawn)
inactive: [1] -1.1% | [2] 0.8% | [3] 2.8%

CC1(C(=O)O)CCC(C(=O)NC2CCCCCC2)C1(C)C (stereo not drawn)
inactive: [1] -6.8% | [2] -1.2% | [3] -7.7%

CCNCCC(CCC(C)C)c1ccc2c(c1)OCO2 (stereo not drawn)
inactive: [1] -3.1% | [2] -1.3% | [3] -0.1%

COc1ccc(CNC(=O)C2CCCN2C)cc1OC (stereo not drawn)
inactive: [1] 0.4% | [2] -2.5% | [3] 6.2%

Cc1cccc(Nc2ncccc2C(=O)O)c1C
inactive: [1] -2.7% | [2] -1.6% | [3] -4.7%

COc1ccccc1N1CCN(CC(O)COc2cccc3ccccc23)CC1 (stereo not drawn)
inactive: [1] -2% | [2] -2.3% | [3] -6.6%

COc1ccc(C(=O)Nc2ccccc2C(=O)NC(Cc2c[nH]c3ccccc23)C(=O)O)cc1 (stereo not drawn)
inactive: [1] -0.8% | [2] 0.5% | [3] 0%

Cc1ccc(S(=O)(=O)N[C@@H](Cc2ccccc2)C(=O)CCl)cc1
inactive: [1] -3.3% | [2] 1.2% | [3] 3.4%

CC[C@H]1CN2CCc3cc(OC)c(OC)cc3[C@@H]2C[C@@H]1C[C@H]1NCCc2cc(OC)c(OC)cc21
inactive: [1] 3.7% | [2] 0.9% | [3] 0.6%

NC(=O)[C@@H]1[C@@H]2C(=O)N(c3ccc(F)cc3)C(=O)[C@@H]2[C@H]2C=Cc3ccccc3N21
inactive: [1] 0.9% | [2] 1.5% | [3] -5.6%

CN/C(=C/[N+](=O)[O-])NCCSCc1ccc(CN(C)C)o1
inactive: [1] 0.1% | [2] 0.1% | [3] -7.4%
